Experimental data: the supplement of paper PMC8387472

How the values were obtained:
Conditions in all cases: mESC; 2uM; 72 h treatment, harvest day 5
[1] = compound: O=c1cc(N2CCOCC2)oc2c(-c3ccc4c(c3)OCCO4)csc12; test: fraction of edited reads among all mapped reads; higher = more Cas9 editing
[2] = compound: S=c1[nH]cnc2nc[nH]c12 [Mercaptopurine (6-MP)]; test: as above
[3] = compound: S=c1nc[nH]c2nc[nH]c12 [6-Mercaptopurine (6-MP) Monohydrate]; test: as above
[4] = compound: CC(=O)O/N=C1\C(=O)N(Cc2cc(Cl)ccc2Cl)c2ccc(Cl)cc21; test: fraction of microhomology deletions among edited reads; higher = more MH deletions
[5] = compound: CC(C)(C#N)c1ccc(N2C(=O)OCc3cnc4ccc(-c5cnc6ccccc6c5)cc4c32)cc1; test: as above
[6] = compound: CCCCOc1c(C(=O)c2c(F)cc(C)cc2F)c[nH]c2nncc1-2; test: as above
[7] = compound: CCN1CCN(CC(=O)Nc2ccc(-c3cccc4c(=O)cc(N5CCOCC5)oc34)c3sc4ccccc4c23)CC1; test: as above
[8] = compound: CCc1c2c(nc3ccc(OC(=O)N4CCC(N5CCCCC5)CC4)cc13)-c1cc3c(c(=O)n1C2)COC(=O)[C@]3(O)CC [Irinotecan HCl Trihydrate]; test: as above
[9] = compound: CCn1c(=O)c(-c2ccc(Cl)cc2Cl)cc2cnc(Nc3ccc(N4CCNCC4)c(F)c3)nc21; test: as above
[10] = compound: CNc1ccc([N+](=O)[O-])c(Nc2ccc3[nH]ncc3c2)n1; test: as above

Row | Target | fraction of edited reads among all mapped reads [1] | fraction of edited reads among all mapped reads [2] | fraction of edited reads among all mapped reads [3] | fraction of microhomology deletions among edited reads [4] | fraction of microhomology deletions among edited reads [5] | fraction of microhomology deletions among edited reads [6] | fraction of microhomology deletions among edited reads [7] | fraction of microhomology deletions among edited reads [8] | fraction of microhomology deletions among edited reads [9] | fraction of microhomology deletions among edited reads [10]
1 | 0.0 (DMSO control at this site: 1-bp insertion 0.463, MH deletion 0.339, edited 0.14) AGGATTACCGAGACCTACGCGAACCGAAATCGCTGTCCGGTGCGCAAGCAGGGCTGGCGTC | 0.0913 | 0.181 | 0.128 | 0.346 | 0.314 | 0.312 | 0.552 | 0.345 | 0.394 | 0.304
2 | 30.0 (DMSO control at this site: 1-bp insertion 0.074, MH deletion 0.67, edited 0.142) GAGCTGGCATGAGTATTTGTGCCACATGGCTCCCACATGGCTCCACATGCAAGTTTGAAAC | 0.0819 | 0.165 | 0.115 | 0.699 | 0.725 | 0.723 | 0.761 | 0.727 | 0.708 | 0.699
3 | 33.0 (DMSO control at this site: 1-bp insertion 0.008, MH deletion 0.771, edited 0.112) CATTAAGAGCAGCTGCCGGCCCCCAAGTGGACAGAGCTGGCCCTGCTGATTCAACAGTGCA | 0.0578 | 0.144 | 0.0975 | 0.714 | 0.71 | 0.717 | 0.76 | 0.741 | 0.716 | 0.727
4 | 31.0 (DMSO control at this site: 1-bp insertion 0.315, MH deletion 0.329, edited 0.026) ACCTCCACAGGCTGGGTGGCCCGGAGGCTGGGCGGCCCGGAGGCTGGGCTGGGCGAGTATC | 0.0134 | 0.0491 | 0.0301 | 0.32 | 0.349 | 0.458 | 0.276 | 0.519 | 0.5 | 0.405
5 | 29.0 (DMSO control at this site: 1-bp insertion 0.084, MH deletion 0.745, edited 0.133) TTGATGAACTTCCTCTTCTTCTCATGTCTCCGGTCTCCGGTAGGCCACGTGCATGGCCACT | 0.0905 | 0.171 | 0.127 | 0.727 | 0.728 | 0.734 | 0.773 | 0.719 | 0.757 | 0.738
6 | 18.0 (DMSO control at this site: 1-bp insertion 0.114, MH deletion 0.789, edited 0.094) GCGCAAGTGCATAAGTTTTTCTTAAGGCGTGCCTTTAAGGCGTGCCTTTGTCGGTCCTGGA | 0.0717 | 0.112 | 0.0789 | 0.794 | 0.798 | 0.787 | 0.866 | 0.789 | 0.794 | 0.793
7 | 44.0 (DMSO control at this site: 1-bp insertion 0.181, MH deletion 0.512, edited 0.123) ACACATACCTTCTTCGAGGCAGCCAGCATGATGAGACAGGTCTCCCACAAACACATCGTGT | 0.091 | 0.173 | 0.13 | 0.553 | 0.526 | 0.528 | 0.637 | 0.469 | 0.547 | 0.506
8 | 35.0 (DMSO control at this site: 1-bp insertion 0.01, MH deletion 0.72, edited 0.098) CCACTTTTAGAGAGGGTGAAAATCATCAGTTATCATCAGGGCAACAAATTGCTTTCTCCTA | 0.0645 | 0.127 | 0.0862 | 0.754 | 0.761 | 0.781 | 0.788 | 0.732 | 0.729 | 0.732
9 | 1.0 (DMSO control at this site: 1-bp insertion 0.521, MH deletion 0.323, edited 0.141) GTGTCACAGTGCACGAGTGACGGGATAATGTGCTGACAGGTAATTGATAGGCTTCCAACTT | 0.0814 | 0.187 |  | 0.293 | 0.269 | 0.238 | 0.461 | 0.246 | 0.293 | 0.218
10 | 45.0 (DMSO control at this site: 1-bp insertion 0.017, MH deletion 0.666, edited 0.101) TTACACAGCATGAACTGCTAGGTGATGATGTCAGATTCGGTTTTACTAACTTCTCCAAAAA | 0.0613 | 0.128 | 0.092 | 0.623 | 0.655 | 0.62 | 0.654 | 0.631 | 0.655 | 0.622
11 | 41.0 (DMSO control at this site: 1-bp insertion 0.022, MH deletion 0.754, edited 0.115) AAAGAGACAGCAGGTATGAATCCATCTTCCTGACCCTTGGGACCAGCCGGGGCAGTGAAGC | 0.0713 | 0.161 | 0.116 | 0.745 | 0.754 | 0.717 | 0.792 | 0.729 | 0.738 | 0.742
12 | 42.0 (DMSO control at this site: 1-bp insertion 0.145, MH deletion 0.655, edited 0.132) GGGCTAAACCTATGAGCACAGTAGAACTAAGGGTGGGTGGTGTAGCTAAAGAACTTGACCA | 0.0994 | 0.171 | 0.109 | 0.699 | 0.678 | 0.696 | 0.734 | 0.672 | 0.706 | 0.633
13 | 38.0 (DMSO control at this site: 1-bp insertion 0.063, MH deletion 0.487, edited 0.17) GGGCTGGGTGCTAAAATGAGGAGCTCCAAGAAGACTGAGGTGAACCTGGAGGCCCCTGAGC | 0.0925 | 0.193 | 0.157 | 0.497 | 0.485 | 0.505 | 0.546 | 0.488 | 0.513 | 0.501
14 | 26.0 (DMSO control at this site: 1-bp insertion 0.518, MH deletion 0.262, edited 0.026) AGGGCGCGCCCCACGCACTCTGCGGCAAGTCCCTCTGCGGCAAGTCCTCGGCCCGGAAGAC | 0.0106 | 0.04 | 0.0282 | 0.289 | 0.324 | 0.27 | 0.54 | 0.29 | 0.331 | 0.256
15 | 17.0 (DMSO control at this site: 1-bp insertion 0.112, MH deletion 0.348, edited 0.058) CCATAGCGCGATAAATATGACGGCTCATCCTGTATGACGGCTCATCCTGTATCAACTGTCC | 0.037 | 0.0873 | 0.069 | 0.396 | 0.391 | 0.416 | 0.509 | 0.411 | 0.358 | 0.402
16 | 16.0 (DMSO control at this site: 1-bp insertion 0.172, MH deletion 0.29, edited 0.05) CGGACTGCACACATGGGTAGGATCGTGCACGCGAGGTAGGATCGTGCACGCGAAGTTATTC | 0.0306 | 0.0811 | 0.0574 | 0.319 | 0.293 | 0.294 | 0.34 | 0.252 | 0.308 | 0.252
17 | 23.0 AGAACAAAGCGCTCATATAACGATATGGGGGGTTATGGGGGGTTGAATTGCTTCAGCACGA |  |  |  |  |  |  |  |  |  | 0.88
18 | 28.0 (DMSO control at this site: 1-bp insertion 0.035, MH deletion 0.77, edited 0.142) TGGTTCTTCCTTTGTAGAGAGTGTTCATCTGGGAATCTGGGACTTGGATGAGACAATCATT | 0.0926 | 0.18 | 0.117 | 0.789 | 0.793 | 0.767 | 0.818 | 0.763 | 0.774 | 0.774
